Screens from PubChem BioAssay.
Compounds with a hit are over-represented: about 7.5% of the library has one in this group of screens.
NPC1 prom act: activates the NPC1 promoter; AID 485313; Potency, µM (highest dose often 9.22 µM), actives largely listed as activators; 320,000 compounds, 2.4% hits; Huh7 NPC1 promoter luciferase reporter, 24 h; note: nearly all actives have a fitted effect of over 60% in size
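Stable NPC1-promoter luciferase Huh7 line; cpd (DMSO) 24 h, 37 °C, 5% CO2; Amplite luciferase reagent 10 min RT; luminescence readout. qHTS format.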
FLuc modulator: counter-screen for miR-21 project: firefly luciferase inhibitors or activators; P08659; Potency, µM (titrated, usually from 57.5 µM), most hits filed as inhibitors; AID 588342; 360,000 compounds, 6.9% hits; purified FLuc, Km substrates, luminescence inhibition; note: nearly all actives have a fitted effect of over 55% in size
Target sequence (P08659 whole entry, looked up): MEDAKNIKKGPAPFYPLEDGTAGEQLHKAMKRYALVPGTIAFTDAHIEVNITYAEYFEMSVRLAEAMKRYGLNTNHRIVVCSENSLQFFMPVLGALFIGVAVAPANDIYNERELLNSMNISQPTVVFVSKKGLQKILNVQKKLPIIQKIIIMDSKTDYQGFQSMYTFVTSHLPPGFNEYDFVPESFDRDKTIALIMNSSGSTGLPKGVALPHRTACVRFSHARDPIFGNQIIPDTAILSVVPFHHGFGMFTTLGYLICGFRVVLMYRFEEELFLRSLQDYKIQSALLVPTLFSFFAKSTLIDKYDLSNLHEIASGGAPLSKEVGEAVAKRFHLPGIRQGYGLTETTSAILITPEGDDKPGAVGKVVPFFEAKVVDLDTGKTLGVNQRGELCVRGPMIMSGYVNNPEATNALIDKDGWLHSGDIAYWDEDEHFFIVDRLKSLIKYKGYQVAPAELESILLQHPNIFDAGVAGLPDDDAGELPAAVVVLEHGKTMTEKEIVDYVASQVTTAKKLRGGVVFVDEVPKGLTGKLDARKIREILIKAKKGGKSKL
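Purified P. pyralis luciferase, 10 nM final, with Km-level 10 uM D-luciferin and 10 uM ATP in 50 mM Tris acetate pH 7.5, 10 mM Mg acetate, 0.01% Tween-20, 0.05% BSA; 6-point qHTS titration about 60 µM downward; luminescence read.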
Rab9 prom act: Rab9 promoter activation | Huh7 Rab9 promoter-luciferase reporter, luminescence, 24 h | Potency, µM (series often up to 9.22 µM), actives largely listed as activators | 320,000 compounds, 2.8% hits | AID 485297; note: nearly all actives have a fitted effect of over 60% in size
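Steps: seed 1500 Huh7 Rab9-luc cells per well, rest 2 h at 37 °C; add compound in DMSO; incubate 24 h; add luciferase reagent, 10 min ambient; read luminescence.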
KinaseGlo FLuc: Kinase-Glo luciferase inhibition (counter-screen); AID 1379; Kinase-Glo luciferase, ATP luminescence, 8 min; Potency, µM (highest dose often 38.3 µM), usual class: inhibitors; Q27757; 200,000 compounds, 0.28% hits; note: nearly all actives have a fitted effect of over 60% in size
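Substrate mix (final 50 mM imidazole pH 7.2, 50 mM KCl, 7 mM MgCl2, 10 uM ATP, 0.01% Tween 20, 0.05% BSA) plus pin-tool compound, then Kinase-Glo detection mix; 8 min ambient, luminescence read.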
SMN2 splice up: SMN2 splice variant enhancement. HEK293 SMN2-luciferase splicing reporter, luminescence, 30-36 h. Potency, µM (top dose mostly 46.1 µM), usual class: activators. AID 1458. 210,000 compounds, 2.8% hits; note: nearly all actives have a fitted effect of over 55% in size
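HEK293 cells carry an SMN2 […]–luciferase reporter in which exon 7 inclusion puts luciferase in frame. Cells were plated 10-12 h before compound addition, then incubated 30-36 h at 37C. ONE-Glo luminescence was read; sodium butyrate at 4.5 mM final served as control.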
ELG1 genotoxic: inducers of genotoxicity in HEK293T ELG1-luciferase cells; Potency, µM (highest dose often 46 µM), most hits filed as activators; HEK293T ELG1-luciferase reporter, luminescence, 16 h; 330,000 compounds, 1.3% hits; note: nearly all actives have a fitted effect of over 60% in size
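HEK293T cells expressing luciferase-tagged ELG1 were treated with compound or DMSO for 16 hr at 37°C. Luciferase activity was then read after 30 min with ONE-Glo at room temperature; rising signal flags genetic stress.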
Hits are given with their value; n = inactive; u = inconclusive; x = not tested or not shown; [ ] = dose if it differs, or a comment. Calls come from the whole dose curve; as a rule, active = well fitted curve in the direction sought with a large enough effect; inconclusive = small, poorly fitted or top-dose-only effect, or another doubt; inactive = no such curve, though single readings can be large; an effect the other way counts as inactive or inconclusive.

SMILES	NPC1 prom act	FLuc modulator	Rab9 prom act	KinaseGlo FLuc	SMN2 splice up	ELG1 genotoxic
Cc1cc(C)c(S(=O)(=O)N2CCCCC2CCNC(=O)C(=O)NC2CC2)c(C)c1 (stereo not drawn)	n	n	n	x	x	n
Cc1cc(=O)n2cc(-c3ccccc3)nc2[nH]1	n	12µM	n	n	x	n
COc1ccc(NC(=O)NNC(=O)C(C)Oc2ccc3ccccc3c2)cc1 (stereo not drawn)	n	n	n	x	x	n
CCc1csc(CCNC(=O)C2CCC(=O)N(CCc3cccc(F)c3)C2)n1 (stereo not drawn)	n	n	n	x	x	n
Cc1cc(C)c(-c2csc(NC(=O)C3=NN(c4ccccc4)C(=O)CC3)n2)c(C)c1	n	n	n	x	x	n
CCC1=[N+](C)CCn2c(C)ccc21	n	n	n	n	n	n
O=C(O)/C=C/C(=O)Nc1cccnc1	n	n	n	n	n	n
Cc1ccccc1CCNC(=O)c1ccc2c(c1)nc1n2CCCCC1	x	0.54µM	x	x	x	x
CCCn1nnnc1SCC(=O)N1CCCc2ccccc21	n	u	n	n	n	14.6µM
Cc1c(OC(C)C(=O)NCc2ccncc2)ccc2c3c(c(=O)oc12)CCCC3 (stereo not drawn)	n	n	n	x	x	n
CCOC(=O)C(C(=O)OCC)N(C#N)c1nc(SC)nc(N(C)C)n1	n	n	n	n	n	n
COc1nc(N)nc(N2CCOCC2)n1	n	n	n	n	n	n
CCOc1ccc(Oc2ccc(NS(=O)(=O)c3cc(C(=O)O)ccc3Cl)cc2)cc1	n	n	n	x	x	n
COc1ccc(C2NC(=S)NC3=C2CCc2cc(OC)ccc23)cc1 (stereo not drawn)	n	n	n	n	n	n
Cc1ccoc1C(=O)Nc1ccc(CC(=O)O)cc1	n	1.7µM	n	n	u	u
O=C(c1cnn(-c2ccccc2)c1)c1ccccc1O	u	2.39µM	3.16µM	n	u	u
CCN(CC)CCCNC(=O)c1ccc2nc(CCc3ccccc3)oc2c1	x	n	x	x	x	x
N#CC1(O)CCCCC1	x	x	x	x	n	x
COc1ccc2c(c1OC)C(=O)N1c3ccccc3SC21 (stereo not drawn)	2.5µM	2.4µM	2.8µM	n	11µM	u
CCCc1ccc(OCC(=O)Nc2sc3c(c2C(=O)OC)CCCCC3)cc1	x	n	x	x	n	x
CCOc1ccc(-c2cc(CCCC(=O)NCCC(C)C)no2)cc1	n	6.01µM	n	n	n	n
COc1ccc(NC(=O)CN(C)C(=O)c2cn(-c3ccccc3)nc2-c2cccs2)cc1	n	16.9µM	n	x	x	n
COc1ccc(N=Nc2n(C)c3ccccc3[n+]2C)cc1	0.71µM	0.076µM	u	x	x	0.92µM
NS(=O)(=O)c1ccc(CNS(=O)(=O)c2cc(Cl)ccc2Cl)cc1	n	n	n	x	x	n
CCOc1ccc(NC(=S)NC23CC4CC(CC(C4)C2)C3)cc1	n	n	n	x	x	n
SMILES	NPC1 prom act	FLuc modulator	Rab9 prom act	KinaseGlo FLuc	SMN2 splice up	ELG1 genotoxic
CC(C)Cc1nnc(NC(=O)c2cc3c(s2)CCC3)s1	3.55µM	u	3.16µM	x	x	n
CC(C)c1ccc(NC(=O)CSC2=Nc3ccccc3C3=NC(CCC(=O)NCc4cccs4)C(=O)N23)cc1 (stereo not drawn)	x	n	x	x	x	x
O=C(NC1=NCCS1)c1ccc(-c2ccc(Cl)cc2)o1	2µM	1.9µM	2µM	n	13µM	2.1µM
Fc1ccc(N=c2ssnc2Cl)c(F)c1	n	19µM	n	n	n	n
O=C(Nc1cnc2ccccc2c1)N1CCCCC1	1.26µM	9.53µM	1.26µM	n	14.1µM	u
N#Cc1nc(-c2ccco2)oc1NCCc1ccccc1	n	u	n	n	n	n
COC(=O)c1c(NC(=O)c2ccccc2C(=O)O)sc2c1CCCC2	x	12µM	x	x	n	x
N=c1oc2ccc3ccccc3c2cc1-c1nc(-c2ccccc2)cs1	n	n	n	n	n	n
CCc1nc(SCC(=O)N2CCN(C(=O)c3ccco3)CC2)c2c3c(sc2n1)CCCC3	n	17µM	n	n	n	n
CC(=O)NCCC(=O)N1CCCC(CNC(=O)c2ccc(-c3ccccc3)cc2)C1 (stereo not drawn)	n	15µM	n	n	n	n
CCN(c1ccc(NC(=O)CN2C(=O)NC3(CCOc4ccccc43)C2=O)cc1)C(C)C (stereo not drawn)	n	17µM	n	n	n	n
CCOC(=O)c1c(C)c(C(=O)Nc2ccc(N(C)C)cc2)c(C)n1CC	n	15µM	n	n	n	n
COc1cccc(-c2nnc(Nc3nc4c(F)cccc4s3)o2)c1	2.8µM	4.8µM	3.2µM	n	11µM	n
COc1cccc(C(=O)Nc2cccc(C(=O)OCc3cc(=O)n4nc(C5CC5)sc4n3)c2)c1	x	n	x	x	x	x
CCn1c(CSc2nc3ccccc3s2)nnc1SCC(=O)NCC(=O)OC	n	n	n	n	n	n
COc1ccc(Nc2nc(N)c3ccccc3n2)c(OC)c1	3.55µM	7.57µM	4.47µM	x	x	u
O=C(NCc1ccccc1)Nc1cccn(Cc2ccccc2)c1=O	n	11µM	n	n	n	n
COc1ccccc1CCCNC(=O)C1CCC(=O)N(Cc2ccccc2F)C1 (stereo not drawn)	2.82µM	21.3µM	3.98µM	x	x	u
CC(=O)c1cccc(Nc2cc(C)nc3nc(-c4ccccc4C)nn23)c1	x	19µM	x	x	n	x
O=C(Nc1nnc(-c2ccncc2)s1)C1CCCO1 (stereo not drawn)	n	n	n	n	u	n
CC(=O)CCc1ccc(OCC(=O)Nc2cccc(S(=O)(=O)N(C)c3ccccc3)c2)cc1	n	10.7µM	n	x	x	n
CC(=NCC(=O)O)c1ccccc1	x	x	x	n[7.66 µM]	n[9.22 µM]	x
COc1ccccc1N1CCN(c2ncnc3c2nc2n3CCCC2)CC1	x	n	x	x	n	x
COc1ccc2nc(SCC(=O)O)nc(C)c2c1	n	n	n	n	n	n
CC(C)c1ccc(OCC(=O)N2CCCCCC2)c(Br)c1	u	21.3µM	2.82µM	n	n	u
C=C[C@@H]1c2cc(C)ccc2N(S(=O)(=O)c2ccc(C)cc2)[C@H](c2ccccc2C(F)(F)F)C1(C#N)C#N	n	n	n	x	x	n
O=C(Nc1ccc2c(c1)OCCO2)c1ccc(CN2CCOCC2)cc1	n	11µM	3.5µM	n	n	n
